Our source for the growth inhibition values is PubChem BioAssay (NCI).

This test can be described thus: NCI Yeast Anticancer Drug Screen. Data for the rad52 strain (AID 147).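 Further: 0% = growth of vehicle-treated control cultures.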 Particulars: S. cerevisiae rad52 mutant growth inhibition, stronger effect = higher value. How it is done:
Growth inhibition of yeast strains with defined genetic alterations is measured as a screen for potential anti-cancer activity. Selected strains with alterations in DNA damage repair or cell cycle control were exposed to compounds and growth inhibition was measured relative to vehicle treated controls. The strain used in this assay is rad52

The panel holds about 79,000 compounds, 15% with a hit somewhere; the sample as a whole holds those more often. Values without a mark were called inactive. Active and inactive are the calls of the source. No stated cut-off is given here; in the data, active means growth inhibition above about 70%; inactive means the rest.

Consider `BrCc1cccc2ccc3cccc(CBr)c3c12`, for which the growth inhibition (at 1.2 µM) was -3%; the growth inhibition (at 3.7 µM) is -4%; the growth inhibition (at 11.0 µM) was -1%; the growth inhibition (at 33.0 µM) is 2%; the growth inhibition (at 100.0 µM) was 10%.

With `NC(=NCc1ccccc1)N/N=C\c1ccnc2ccccc12`, the growth inhibition (at 1.2 µM) was 0%; the growth inhibition (at 3.7 µM) was -3%; the growth inhibition (at 11.0 µM) is 0%; the growth inhibition (at 33.0 µM) is 0%; the growth inhibition (at 100.0 µM) is 32%.

In the case of `Cc1cc(CO)c(O)c(CNCc2cc(C)cc(CO)c2O)c1`, the growth inhibition (at 1.2 µM) was 4%; the growth inhibition (at 3.7 µM) was 8%; the growth inhibition (at 11.0 µM) was 14%; the growth inhibition (at 33.0 µM) was 22%; the growth inhibition (at 100.0 µM) was 98% (active).

As to `COc1cc2c(c(OC)c1OC)-c1c(cc3c(c1OC)OCO3)CC(C)C(C)(O)C2OC(=O)c1ccccc1` (stereo not given), the growth inhibition (at 1.2 µM) was -26%; the growth inhibition (at 3.7 µM) was -15%; the growth inhibition (at 11.0 µM) was -25%; the growth inhibition (at 33.0 µM) was -22%; the growth inhibition (at 100.0 µM) is 47%.

Regarding `COC(=O)CSSCc1ccc([N+](=O)[O-])cc1`, the growth inhibition was 3% (at 1.2 µM); 19% (at 3.7 µM); 40% (at 11.0 µM); 75% (active) (at 33.0 µM); 98% (active) (at 100.0 µM).

In the case of `COc1cc2c3c(cccc3c1)C(=O)N(CCN(C)C)C2=O`, the growth inhibition (at 1.2 µM) was -43%; the growth inhibition (at 3.7 µM) is -14%; the growth inhibition (at 11.0 µM) was 20%; the growth inhibition (at 33.0 µM) was 55%; the growth inhibition (at 100.0 µM) was 87% (active).

Turning to `O=C1C=CC(=O)N1c1ccc2c(c1)Cc1cc(NC(=O)C(F)(F)F)ccc1-2`, the growth inhibition is 12% (at 1.2 µM); 24% (at 3.7 µM); 42% (at 11.0 µM); 60% (at 33.0 µM); 74% (active) (at 100.0 µM).

Turning to `N#CSc1ccc(S(N)(=O)=O)cc1`, the growth inhibition reads like this: (at 1.2 µM) -51%; (at 3.7 µM) -48%; (at 11.0 µM) -51%; (at 33.0 µM) -1%; (at 100.0 µM) 64%.
